Experimental findings from PubChem BioAssay (NCATS) are described below.

Inconclusive results are not listed. Values without a mark were called inactive. Activity calls are given as the source filed them. The call rests on the fitted dose curve; in most records, active means well fitted cell-killing curve with a large enough effect; inconclusive means small, poorly fitted or top-dose-only effect, or effect the other way; inactive means no such curve, though single readings can be large or run the other way.

Assay [1] is described as follows: Viability qHTS for spleen associated tyrosine kinase inhibitor (SYKi) naive MV4-11 cells (AID 1963823). Further: nearly all actives have a fitted effect of over 40% in size. To be noted: MV4-11 AML viability, CellTiter-Glo luminescence, 72 h; series mostly up to 45 µM. The procedure, abridged:
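Read-out: CellTiter-Glo luminescence. Exposure: 72 hr, 37 C, 5% CO2, 95% humidity. Cells: MV4-11 without SYK inhibitor history, 500/well, qHTS format.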
On the technique in general: Quantitative high-throughput screening tests each substance at several concentrations.

A short description of assay [2]: Viability qHTS for spleen associated tyrosine kinase inhibitor (SYKi) drug resistant MV4-11 cells (AID 1963824). Further: nearly all actives have a fitted effect of over 35% in size. Conditions: SYKi-resistant MV4-11 viability, CellTiter-Glo, 72 h; series mostly up to 45 µM. An outline of the steps: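 CellTiter-Glo luminescence, read 10 min after reagent addition, reports viability after a 72 hr compound exposure. Cells are an MV4-11 line made resistant to SYK inhibition, seeded at 500 per well onto compound-containing plates.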
Potency means the concentration at half of the fitted maximal effect.

Take `C/C(=C\CCC(C)C1CC(O)C2(C)C3CCC4C(C)(C)C(OC5OCC(O)C(O)C5O)CCC45CC35CC(O)C12C)C(=O)O` (stereo not drawn): the Potency result in assay [1] and in assay [2] was “inactive” throughout.
As to `CC1=C2C(=O)C=C(CO)C2C2OC(=O)C(CS(=O)(=O)O)C2C(OC(=O)Cc2ccc(O)cc2)C1` (stereo not drawn), the Potency result in assay [1] and in assay [2] was “inactive” throughout.
Turning to `O=C(OC1CN2CCC1CC2)N1CCc2ccccc2C1c1ccccc1` (stereo not drawn), the Potency in assay [1] and in assay [2] was 18.4 µM (active) in each case.
For `C[C@@H]1O[C@@H](O[C@H]2[C@H](OC(=O)[C@]34CCC(C)(C)C[C@H]3C3=CCC5[C@@]6(C)CC[C@H](O[C@@H]7O[C@H](CO[C@@H]8OC[C@H](O)[C@H](O)[C@H]8O)[C@@H](O)[C@H](O)[C@H]7O)C(C)(C)C6CC[C@@]5(C)[C@]3(C)C[C@H]4O)OC[C@@H](O)[C@@H]2O)[C@H](O)[C@H](O)[C@H]1O[C@@H]1OC[C@H](O)[C@H](O[C@@H]2OC[C@@H](O)[C@H](O)[C@H]2O)[C@H]1O` (stereo partly drawn), the viability (% of control) in assay [1] is 84.1% [at 9.25 µM]. Further, the viability, % of control in assay [2] is 84.6% [at 9.25 µM].
For `CC(C)(O)C(O)C(=O)OCc1ccc(O[C@@H]2O[C@H](CO)[C@@H](O)[C@H](O)[C@H]2O)cc1` (stereo partly drawn), the Potency result in assay [1] and in assay [2] was “inactive” each time.
With `Cc1cc(=O)oc2cc(NC(=O)[C@H](CCC(=O)O)NC(=O)[C@H](CC(C)C)NC(=O)[C@H](CC(C)C)NC(=O)OCc3ccccc3)ccc12`, the Potency entry in assay [1] and in assay [2] was “inactive” each time.
In the case of `CC1(C)C(=O)N2c3ccccc3C(O)(CC(C(=O)O)n3cnc4ccccc4c3=O)C2N1O` (stereo not drawn), in assay [1], the Potency entry is “inactive”. Moreover, the Potency in assay [2] was 0.252 µM (active).
On the same counts, the results for `Cc1ccc(NC(=O)c2ccc(CN3CC[C@H](N(C)C)C3)c(C(F)(F)F)c2)cc1Nc1nccc(-c2cncnc2)n1` are 6.32 µM (active) and 7.23 µM (active).
Regarding `CSCC1OC(n2cnc3c(=O)[nH]cnc32)C(O)C1O` (stereo not drawn), the Potency result in assay [1] and in assay [2] was “inactive” each time.
Turning to `CN(C)CCCCC(=O)Nc1ccc(NC(=S)NC(=O)c2ccc(C(C)(C)C)cc2)cc1`, the Potency in assay [1] was 1.3 µM (active); in assay [2] it was 1.46 µM (active).
Regarding `COc1cc2c(cc1O)CC(O)(CO)C(CO)C2c1ccc(OC2OC(CO)C(O)C(O)C2O)c(OC)c1` (stereo not drawn), the Potency result in assay [1] and in assay [2] was “inactive” each time.
As for `C=C1CC[C@@H]2[C@](C)(CO)[C@H](O)CC[C@@]2(C)[C@@H]1/C=C/C1=CCOC1=O`, the Potency entry in assay [1] and in assay [2] was “inactive” throughout.
Regarding `COc1cc(C2Oc3c(OC)cc(/C=C/C(=O)OC4CC(O)(C(=O)O)CC(O)C4O)cc3C2CO)ccc1O` (stereo not drawn), the Potency result in assay [1] and in assay [2] was “inactive” each time.
`CN(CCCN1c2ccccc2CCc2ccccc21)CC(=O)c1ccc(Cl)cc1`: the Potency in assay [1] is 23.7 µM (active); in assay [2], 13.3 µM (active).
In the case of `CC1(C(=O)O)CC[C@]2(C(=O)OC3OC(CO)C(O)C(O)C3O)CC[C@]3(C)C(=CCC4[C@@]5(C)CC[C@H](OC6OCC(O)C(O)C6OC6OC(CO)C(O)C(O)C6O)C(C)(C)C5CC[C@]43C)C2C1` (stereo partly drawn), the viability (% of control) in assay [1] was 68.3% [at 9.25 µM]. Moreover, the viability, % of control in assay [2] was 78.9% [at 9.25 µM].
Turning to `CC(C)=CC/C=C(\C)[C@H]1CC[C@]2(C)[C@@H]1[C@H](O)C[C@@H]1[C@@]3(C)CC[C@H](O)C(C)(C)[C@@H]3[C@@H](O[C@@H]3O[C@H](CO)[C@@H](O)[C@H](O)[C@H]3O)C[C@]12C`, the Potency result in assay [1] and in assay [2] was “inactive” each time.
With `Cc1cc(C)c(Nc2ccnc(Nc3ccc(C#N)cc3)n2)c(C)c1`, the values for the Potency in assay [1] and in assay [2] were 2.31 µM (active) and 4.11 µM (active), respectively.
`O=C(O[C@H]1[C@@H]2C[C@@H]3OC[C@@](O)([C@H]2[C@H](O[C@@H]2O[C@H](CO)[C@@H](O)[C@H](O)[C@H]2O)O3)[C@@H]1O)c1ccccc1`: the Potency entry in assay [1] and in assay [2] was “inactive” throughout.
On to `CN1c2ccccc2C(=O)N2CCC3c4ccccc4NC3C21` (stereo not drawn), for which the Potency in assay [1] is 2.55 µM (active); in assay [2], 1.8 µM (active).
With `COc1cc(/C=C/C=O)cc(OC)c1O[C@@H]1O[C@H](CO)[C@@H](O)[C@H](O)[C@H]1O`, the Potency result in assay [1] and in assay [2] was “inactive” throughout.
On to `CCN1CCN(Cc2ccc(NC(=O)c3ccc(C)c(Oc4ccnc5[nH]ccc45)c3)cc2C(F)(F)F)CC1`, for which the figures for the Potency in assay [1] and in assay [2] were 0.0255 µM (active) and 0.0718 µM (active), respectively.
With `O=C(c1ccccc1)c1c(O)cc(O)cc1O[C@@H]1O[C@H](CO)[C@@H](O)[C@H](O)[C@H]1O`, the Potency result in assay [1] and in assay [2] was “inactive” each time.
For the compound `COC(=N)c1nc2ccc3ncnc(Nc4ccc(F)cc4Br)c3c2s1`, the Potency in assay [1] was 1.46 µM (active); in assay [2] it was 0.82 µM (active).
`CC1=CCC(C(C)(C)O[C@@H]2O[C@H](CO[C@@H]3O[C@@H](C)[C@H](O)[C@@H](O)[C@H]3O)[C@@H](O)[C@H](O)[C@H]2O)CC1` (stereo partly drawn): the Potency result in assay [1] and in assay [2] was “inactive” in each case.
